# PubChem BioAssay (NCATS)
# Where “and” joins values, the source holds several entries; their conditions need not be identical. Equal values may be shown once. A number with no mark means an inactive call. Inconclusive results are not listed. Where a call stands in place of a potency, no number is given. Calls of active or inactive are those of the source. Unless noted, the call rests on the fitted dose curve; in most records, active means well fitted curve in the direction sought with a large enough effect; inconclusive means small, poorly fitted or top-dose-only effect, or another doubt; inactive means no such curve, though single readings can be large; an effect the other way counts as inactive or inconclusive.
# Key:
# OV90 = assay: Primary qHTS to identify gynecologic anti-cancer compounds using libraries of approved drugs and bioactive compounds (AID 1345084); conditions: Gynecologic cancer cell panel viability, ATPlite luminescence, 48 h; series mostly up to 57.5 µM; further: nearly all actives have a fitted effect of over 55% in size; further: potency means the concentration at half of the fitted maximal effect
# In short: (§1)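 Five-concentration response, 48 h; readout is ATP-driven luciferase luminescence.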
# PA-1 = assay: as above; conditions: Gynecologic cancer cell panel viability, ATPlite luminescence, 48 h; series mostly up to 57.5 µM
# In short: as §1
# Tov112D = assay: as above; conditions: Gynecologic cancer cell panel viability, ATPlite luminescence, 48 h; series mostly up to 57.5 µM
# In short: as §1
# Tov-21-G = assay: as above; conditions: Gynecologic cancer cell panel viability, ATPlite luminescence, 48 h; series mostly up to 57.5 µM
# In short: as §1
# [1] = Drug repurposing screens with cells derived from glioblastoma tumor samples (AID 1345199); conditions: GBM patient neurospheres viability, ATP luminescence, 48 h; Potency: tumour line A unless noted; series mostly up to 45.9 µM; further: nearly all actives have a fitted effect of over 40% in size
# In short: (§2)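 Primary testing used CD133+ neurospheres from four GBM patients, seven concentrations, 48 h exposure and ATP-based viability; confirmation added three slower-growing patient lines.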
# astro = assay: as above; conditions: viability, ATP luminescence, 48 h; series mostly up to 45.9 µM
# In short: as §2
# [2] = target: Nuclear receptor subfamily 1 group I member 2 (Rattus norvegicus) (UniProt Q9R1A7); assay: qHTS assay for small molecule activators of the rat pregnane X receptor (rPXR) signaling pathway (AID 651751; call rule not given here); conditions: rPXR reporter cells, luciferase (One-Glo), 24 h
# Chain of Nuclear receptor subfamily 1 group I member 2 (Rattus norvegicus) (Q9R1A7 whole entry, looked up): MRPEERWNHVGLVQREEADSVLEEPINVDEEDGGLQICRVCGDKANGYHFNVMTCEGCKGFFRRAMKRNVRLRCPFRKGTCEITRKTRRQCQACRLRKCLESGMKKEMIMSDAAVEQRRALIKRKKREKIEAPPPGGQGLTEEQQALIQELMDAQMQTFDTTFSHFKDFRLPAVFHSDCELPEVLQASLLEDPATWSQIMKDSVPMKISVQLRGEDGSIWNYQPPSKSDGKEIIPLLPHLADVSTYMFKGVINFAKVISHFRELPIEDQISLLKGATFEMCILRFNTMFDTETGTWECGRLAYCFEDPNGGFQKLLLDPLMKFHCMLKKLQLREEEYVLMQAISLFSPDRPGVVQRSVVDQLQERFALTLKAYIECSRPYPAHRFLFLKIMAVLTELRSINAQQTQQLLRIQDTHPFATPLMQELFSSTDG
# [3] = qHTS assay for small molecule activators of the human pregnane X receptor (PXR) signaling pathway (AID 720659; call rule not given here)
# SKOV3 = assay: Primary qHTS to identify gynecologic anti-cancer compounds using libraries of approved drugs and bioactive compounds (AID 1345084); conditions: Gynecologic cancer cell panel viability, ATPlite luminescence, 48 h; series mostly up to 57.5 µM; further: nearly all actives have a fitted effect of over 55% in size; further: potency means the concentration at half of the fitted maximal effect
# In short: as §1
# [4] = qHTS assay to identify inhibitors of the type 1 interferon - major histocompatibility complex class I in skeletal muscle: Counter screen cell viability and HiBit confirmation (AID 1347412); conditions: iHSKM muscle cells + IFN-b, HiBiT or CellTiter-Glo, 24 h; further: potency means the concentration at half of the fitted maximal effect; nearly all actives have a fitted effect of over 60% in size
# In short: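 Myoblasts (C25cl48, HLA-B HiBiT) seeded in medium without dexamethasone, IFN-b 4 ng/ml added except unstimulated columns; 1 hr later compounds pinned (12-pt 1:3, top 46 uM final). Incubated 24 hrs, lysed 10 min, luminescence measured.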
structure (smiles),measurement,setting,value
CC1(N2CCC(n3c([C@@H]4CCCNC4)nc4ccccc43)CC2)CCCCCCC1,Potency,OV90,12.6 µM (active)
same,Potency,PA-1,15.8 µM (active)
same,Potency,Tov112D,22.4 µM (active)
O=[N+]([O-])c1c(Cl)c(Cl)cc(Cl)c1Cl,Potency,OV90,inactive
same,Potency,PA-1,inactive
same,Potency,Tov-21-G,inactive
same,Potency,Tov112D,inactive
same,Potency,[1],inactive
same,Potency,astro,inactive
same,max response,[2],3.25%
same,outcome,[3],inactive
CC(=O)Nc1ccc(OC[C@](C)(O)C(=O)Nc2ccc([N+](=O)[O-])c(C(F)(F)F)c2)cc1,Potency,OV90,inactive
same,Potency,PA-1,inactive
same,Potency,SKOV3,inactive
same,Potency,Tov112D,inactive
O=[N+]([O-])c1c2ccccc2cc2ccccc12,Potency,OV90,inactive
same,Potency,PA-1,inactive
same,Potency,Tov-21-G,inactive
same,Potency,Tov112D,inactive
same,Potency,astro,inactive
CC(N[C@H]1C[C@H]1c1ccccc1)c1ccc2c(c1)OCCO2 (stereo partly drawn),Potency,OV90,inactive
same,Potency,PA-1,inactive
same,Potency,Tov-21-G,inactive
same,Potency,Tov112D,inactive
O=c1[nH]c2ccc(Cl)cc2c(N[C@@H]2CN3CCC2CC3)c1-c1nc2ccccc2[nH]1,Potency,OV90,5.01 µM (active)
same,Potency,PA-1,2.24 µM (active)
same,Potency,Tov112D,25.1 µM (active)
same,Potency,[4]; HiBiT,3.52 µM (active)
same,Potency,[4]; Viability,17.6 µM (active)
Nc1ccc([N+](=O)[O-])cc1,Potency,OV90,inactive
same,Potency,PA-1,inactive
same,Potency,Tov-21-G,inactive
same,Potency,Tov112D,inactive
same,Potency,astro,inactive
same,max response,[2],-0.553%
same,outcome,[3],inactive
Nc1ccc(N=Nc2ccccc2)cc1,Potency,OV90,39.8 µM (active)
same,Potency,[1],inactive
c1cc2ccc3cccc4ccc(c1)c2c34,Potency,OV90,inactive
same,Potency,PA-1,inactive
same,Potency,SKOV3,inactive
same,Potency,Tov-21-G,inactive
same,Potency,[1],inactive
same,Potency,astro,inactive
same,max response,[2],6.39% and 2.28%
same,outcome,[3],inactive
OCCCBr,Potency,OV90,inactive
same,Potency,Tov-21-G,inactive
same,Potency,Tov112D,inactive
same,Potency,[1],inactive
same,Potency,astro,inactive
same,max response,[2],-2.6%
same,outcome,[3],inactive
